# Experimental data from PubChem BioAssay (NCATS).
# “And” between values parts separate entries of the source, which are not always exact repeats. Equal values may be shown once. Starred links: 1 amine or outer side, 2 acyl side, 3 side chain; linkers in the order of their positions; H or OH if unused. Positions of bridges follow the written chain, without caps; N, C: chain ends. Non-standard residues stand in square brackets, D forms with d. Residues, ends and D or L forms follow the SMILES beside them. Chains are numbered I, II in the order given. Actinocin(9to1) = Cc1c2oc3c(C)ccc(C(=O)[*:1])c3nc-2c(C(=O)[*:2])c(N)c1=O; NMeV = CN[CH](C(=O)O)C(C)C; Sar = CNCC(=O)O
# Test: qHTS profiling of the MIPE4 collection as inhibitors of Plasmodium falciparum (HB3) proliferation (AID 743347)
# Conditions: P. falciparum HB3 in erythrocytes, SYBR Green DNA, 72 h; at 28.5 µM (top of the series) unless noted
# Source text: Plasmodium falciparum is a virulent malarial parasite that kills 1-2 million people worldwide each year. Transmitted by mosquitoes, the sporozoite form of the parasite enters the blood stream to infect hepatocytes, where they become merozoites that infect red blood cells (erythrocytes). Within erythrocytes, merozoites begin a […] cycle of growth and division, after which the parasite is released to infect new red blood cells. Gametocytes, which form within erythrocytes as well, circulate in the bloodstream and are ingested by the mosquito, thereby completing the life cycle. To profile malarial isolates for differential chemical responses and to identify inhibitors of malarial growth, an assay that measures P. falciparum growth and replication within erythrocytes was employed. This assay uses a DNA binding fluorescent dye (SYBR Green) to detect parasite DNA following cell lysis. Because mature erythrocytes lack DNA, only Plasmodium-derived DNA is detected.
# The SYBR Green viability assay was adapted from a method described previously (Plouffe et al., 2008). For screening 3 ul culture medium was dispensed into 1536 well black clear bottom plates (Aurora Biotechnologies) using a Multidrop Combi (Thermo Fisher Scientific Inc.), 23 nL compounds in DMSO were added by a pin tool (Kalypsys), and 5 ul of erythrocytes infected with P. falciparum (0.3% parasitemia, 2.5% hematocrit final concentration) were added. The plates were incubated at 37 C in a humidified incubator in 5% CO2 for 72 h, and 2 ul lysis buffer (20 mM Tris HCl, 10 mM EDTA, 0.16% saponin, 1.6% triton X, 10X SYBR Green I supplied as 10,000X […] by Invitrogen) was added to each well. The plates were mixed for 25 sec with gentle shaking and incubated overnight at room temperature in the dark. The following morning, fluorescence intensity at 485(14) nm excitation and 535(25) nm emission wavelengths was measured on an EnVision (Perkin Elmer) plate reader. Plate reads were normalized relative to the control inhibitor (0.29 uM artemisinin) and vehicle (DMSO) wells present on each plate and then corrected by an algorithm using vehicle-only control plates at the beginning and end of the compound plate stack.
row,Compound,"growth, % of control"
1,NC(=O)N1CCC(CC(=O)N2CCC([C@H]3c4ncc(Br)cc4CCc4cc(Cl)cc(Br)c43)CC2)CC1,9.54%
2,O=C(Nc1ccc(Oc2ccnc3[nH]ccc23)c(F)c1)c1cccn(-c2ccc(F)cc2)c1=O,7.02%
3,CC(C)(N)c1ccc(-c2nc3ccccc3nc2-c2ccccc2)cc1,18.5%
4,OC[C@H]1OC(O)C[C@@H](O)[C@H]1O (stereo not given in full),86.6%
5,"Cc1c2oc3c(C)ccc(C(=O)NC4C(=O)NC(C(C)C)C(=O)N5CCCC5C(=O)N(C)CC(=O)N(C)C(C(C)C)C(=O)OC4C)c3nc-2c(C(=O)NC2C(=O)NC(C(C)C)C(=O)N3CCCC3C(=O)N(C)CC(=O)N(C)C(C(C)C)C(=O)OC2C)c(N)c1=O (stereo not given) (I: TVP[Sar][NMeV] / II: TVP[Sar][NMeV]; ester I:1-I:C, II:1-II:C; linker I:N-II:N via Actinocin(9to1); configuration not given here)",2.3%
6,Cc1ccc([N+](=O)[O-])cc1S(=O)(=O)N(C)N=Cc1cnc2ccc(Br)cn12,3.45%
7,O=C(CN1C(=O)C2(CCCC2)NC[C@H]1c1cc(F)cc(F)c1)Nc1ccc2c(c1)C[C@@]1(C2)C(=O)Nc2ncccc21,40.3%
8,O=c1ccn([C@@H]2O[C@H](CO)[C@H](O)[C@@H]2F)c(=O)[nH]1,645%
9,N[C@H]1CN(c2c(F)cc3c(=O)c(C(=O)O)cn(C4C[C@@H]4F)c3c2Cl)CC12CC2 (stereo not given in full),10%
10,CCCCCCCCCCCC(CC1OC(=O)C1CCCCCC)OC(=O)C(CC(C)C)NC=O (stereo not given),3.37%
11,CCCCCCCN(CC)CCCC(O)c1ccc(NS(C)(=O)=O)cc1 (stereo not given),54%
12,O=C(Nc1cccc(Nc2ncc(Br)c(NCCc3cnc[nH]3)n2)c1)N1CCCC1,3.84%
13,Cc1ccc(O)c(C(CCN(C(C)C)C(C)C)c2ccccc2)c1 (stereo not given),19.1%
14,O=C(O)C[C@H](O)C[C@H](O)C=Cc1c(C2CC2)nc2ccccc2c1-c1ccc(F)cc1,86.6%
15,COc1ccc(C[C@@H](C)[C@@H](C)Cc2ccc(OC)c(OC)c2)cc1OC,30.9%
16,C[C@H]1[C@@H](OC(=O)CCC(=O)O)O[C@@H]2O[C@@]3(C)CC[C@@H]4[C@H](C)CC[C@@H]1[C@@]24OO3,8.92%
17,C=CC(=O)Nc1cccc(Nc2nc(NC3CCC(N(C)C)CC3)nc3c2ncn3C(C)C)c1 (stereo not given),4.69%
18,Cn1cc(-c2ccc3ncc(Cc4ccc5ncccc5c4)n3n2)cn1,13.9%
19,CCCCOc1ccc(C(=O)Nc2ccc(F)cc2F)cc1,94.1%
20,O=C(NCc1ccccc1)[C@H](Cc1ccccc1)NC(=O)[C@@H]1O[C@@H]1C(=O)NCCc1ccc(O)cc1,33.6%

row,Compound,"growth, % of control"
1,O=c1[nH]c(=O)n([C@H]2C[C@@H](O)[C@@H](CO)O2)cc1F,138%
2,OCCN1C[C@H](O)[C@@H](O)[C@H](O)[C@@H]1CO,97.8%
3,C=CC1=C(C(=O)O)N2C(=O)[C@@H](NC(=O)C(=NO)c3csc(N)n3)[C@H]2SC1,68.4%
4,Cn1cc(C=CC(=O)c2cccc(F)c2)cc1C=CC(=O)NO,99.1%
5,Nc1ccc(C(=O)Nc2cccc(-c3nc(N4CCOCC4)c4oc5ncccc5c4n3)c2)cn1,2.51%
6,Nc1ccn(C2CO[C@H](CO)O2)c(=O)n1 (stereo not given in full),75.5%
7,CCN(C(=O)c1c(O)c2c(Cl)cccc2n(C)c1=O)c1ccccc1,102%
8,COc1cc(OC)c(NC(=O)Nc2cc(C)on2)cc1Cl,81.5%
9,CC(=O)OCC(=O)[C@@]1(O)CC[C@H]2[C@@H]3CCC4=CC(=O)CC[C@]4(C)[C@@H]3C(=O)C[C@@]21C,96.5%
10,CS(=O)(=O)N1CCc2c(-c3cnc(N)nc3)nc(N3CCOCC3)nc21,2.07%
11,COc1cccc2c1C(=O)c1c(O)c3c(c(O)c1C2=O)C[C@@](O)(C(=O)CO)C[C@@H]3O[C@H]1C[C@H](N)[C@H](OC2CCCCO2)[C@H](C)O1 (stereo not given in full),3.44%
12,Cn1cc(-c2cnn3c(N)c(Br)c([C@H]4CCCNC4)nc23)cn1,3.69%
13,N#Cc1cc(NC(=O)Nc2nnc(-c3ccncc3)s2)ccc1-c1cn[nH]c1,41.3%
14,O=[N+]([O-])c1cn2c(n1)OC[C@@H](OCc1ccc(OC(F)(F)F)cc1)C2,98.1% and 86.3%
15,CC(C)n1cnc2c(NCCc3ccc(O)cc3)nc(-c3csc4ccccc34)nc21,8.98%
16,CCc1cnn2c(NCc3ccc[n+]([O-])c3)cc(N3CCCC[C@@H]3CCO)nc12,8.08%
17,C#Cc1cccc(Nc2ncnc3cc(OCCOC)c(OCCO)cc23)c1,4.56%
18,CCOC(=O)[C@@H](N)Cc1ccc(-c2cc(O[C@H](c3ccc(Cl)cc3-n3ccc(C)n3)C(F)(F)F)nc(N)n2)cc1,15.8%
19,CC(Cc1ccc(O)c(O)c1)(NN)C(=O)O (stereo not given),54.9%
20,CC(=O)ON=C1C(c2c(O)[nH]c3cc(Br)ccc23)=Nc2ccccc21,2.46%
